Only some compounds are listed: those with a hit (about 4.1% of all), similar ones and a draw of the others.
DAX1 inh-1 – NR0B1 (DAX1) inhibition; HEK293 Gal4-DAX1 luciferase reporter, luminescence; inhibition, % at 6.75 µM; 340,000 tested, 0.99% active;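 active = inhibition above the mean over all tested compounds plus 3 SD, cut at about 4.2% in these data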;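 also: 0% = DAX1-transfected cells with DMSO and 100% = empty-vector control cells with DMSO; inhibition shows as a rise in luminescence from relieved DAX1 repression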
Target sequence (P51843 207-470 limits assumed): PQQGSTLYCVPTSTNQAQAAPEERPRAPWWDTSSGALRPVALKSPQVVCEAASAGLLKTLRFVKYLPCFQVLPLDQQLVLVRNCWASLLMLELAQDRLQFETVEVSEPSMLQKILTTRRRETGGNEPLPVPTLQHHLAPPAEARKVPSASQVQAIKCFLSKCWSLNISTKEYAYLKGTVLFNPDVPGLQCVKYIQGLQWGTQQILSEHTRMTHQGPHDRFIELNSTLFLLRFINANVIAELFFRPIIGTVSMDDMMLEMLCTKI
ssDAF-12 act – activates DAF-12 receptor from parasite S. stercoralis. HEK293 ssDAF-12/GRIP1 lit1-tk-luc reporter, luminescence; % of 3 µM dafachronic acid response. activation, % at 6.8 µM. 370,000 tested, 1% active;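 active = activation above the mean over all tested compounds plus 3 SD, cut at about 0.9% in these data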;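 also: 0% = DMSO-only wells and 100% = 3 µM delta7-dafachronic acid wells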
hcDAF-12 act – activates DAF-12 receptor from parasite H. contortus; HEK293 hcDAF-12 lit1-tk-luc reporter, luminescence; 0% DMSO, 100% Δ7-dafachronic acid; activation, % at 6.8 µM; 370,000 tested, 1.4% active; AID 652067;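 active = activation above the mean of all tested compounds plus 3 SD, cut at about 5.5% in these data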;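 also: 100% = response to 3 µM Δ7-dafachronic acid high control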
DAX1 inh-2 – blocks DAX1 repression of SF-1 activated StAR promoter. AID 652010. 370,000 tested, 1.1% active. HEK293T StAR-luciferase reporter, SF-1/DAX-1 repression relief. inhibition, % at 6.8 µM;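 active = inhibition above the mean over all tested compounds plus 3 SD, cut at about 3.6% in these data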;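 also: 0% = DAX-1 cells with DMSO and 100% = cells lacking DAX-1 with DMSO; higher inhibition means more luminescence from relief of DAX-1 repression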
hgDAF-12 ag – agonists of H. glycines DAF-12 nuclear receptor. HEK293 GAL4-hgDAF12 UAS-luciferase reporter, agonist luminescence; normalized to butyrate control. activation, % at 6.8 µM. 370,000 tested, 1.8% active;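 active = activation above a cutoff set at the mean of all screened compounds plus 3 SD, cut at about 10% in these data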;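 also: 0% = DMSO wells and 100% = sodium butyrate wells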
PolyA inhibitor – yeast polyadenylation inhibition. S. cerevisiae SKY197-pL101 polyadenylation reporter, beta-gal luminescence; efflux-impaired pdr1/pdr3 knockout yeast; score 100 = 6 SD above DMSO. activity score, % at 12 µM. 300,000 tested, 0.02% active. AID 1875;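 active = lowest replicate activity score at least 50, where 100 means six control SD above control mean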;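 also: yeast exposed to compound for 9 h at 30 °C; higher score means more reporter readthrough which indicates perturbed polyadenylation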
DAX1 conf – confirmation of human DAX1 (NR0B1) inhibitors; shares compounds with DAX1 inh-2; HEK293T StAR-promoter luciferase reporter, SF-1/DAX-1 repression; inhibition, % at 6.8 µM; 2,400 tested, 87% active; AID 652134;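 active = inhibition above the average of every tested compound plus 3 SD, cut at about 3.8% in these data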;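 also: 0% = DAX-1 cells with DMSO and 100% = no DAX-1 control cells with DMSO; active compounds raise luminescence by relieving repression of the StAR reporter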
SF1 mutant ctr – counter-screen for DAX1 inhibitors: nonselective inhibitors with SF-1 AF2 mutant. AID 652136. shares compounds with DAX1 inh-2. HEK293 StAR-luciferase, luminescence. 2,400 tested, 78% active. inhibition, % at 6.8 µM;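 active = inhibition above the mean of all tested compounds plus 3 SD, cut at about 3% in these data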;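 also: 0% = DAX-1 transfected cells with DMSO and 100% = cells without DAX-1 with DMSO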
LXR ag – LXR-beta agonism as hcDAF-12 counter-screen; shares compounds with hcDAF-12 act; HEK293 Gal4-LXR tk-luc reporter, luminescence, 24 h; normalized: DMSO 0%, positive control 100%; activation, % at 6.8 µM; 3,400 tested, under 10 active;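 active = mean percent activation of the reporter above a cutoff set as the average over tested compounds plus their standard deviation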
hcDAF12 ag – confirmation of H. contortus DAF-12 agonists. HEK293 hcDAF-12 lit1-tk-luc reporter, luminescence; % of Δ7-dafachronic acid response. shares compounds with hcDAF-12 act. activation, % at 6.8 µM. AID 743032. 3,400 tested, 61% active;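 active = mean activation across triplicate tests above the threshold derived from the earlier primary screen, cut at about 5.5% in these data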;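 also: 0% = DMSO only wells and 100% = 3 µM Δ7-dafachronic acid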
hgDAF12 ag – hgDAF-12 agonism, confirmation assay | shares compounds with hgDAF-12 ag | HEK293 GAL4-hgDAF12 luciferase reporter, agonist mode; percent of butyrate response | activation, % at 6.8 µM | 3,300 tested, 80% active | AID 743050;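 active = mean activation over triplicate wells above the hit cutoff derived from the earlier primary screen, cut at about 11% in these data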;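 also: 0% = DMSO low control and 100% = 2 mM sodium butyrate high control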
LXR ag 2 – LXR-beta agonism as DAF-12 counter-screen. shares compounds with hgDAF-12 ag. HEK293 Gal4-LXR luciferase reporter, 24 h. activation, % at 6.8 µM. 3,300 tested, under 10 active. AID 743051;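 active = mean activation of the triplicate above a set limit carried over from the primary screen, none filed active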
Numbers without * were called inactive; ? = inconclusive; / = not tested or not shown.

SMILES	DAX1 inh-1	ssDAF-12 act	hcDAF-12 act	DAX1 inh-2	hgDAF-12 ag	PolyA inhibitor	DAX1 conf	SF1 mutant ctr	LXR ag	hcDAF12 ag	hgDAF12 ag	LXR ag 2
COc1cc(Cl)cc(/C=C/c2ccc3ccccc3n2)c1OC(C)=O	0	0	4	5.1*	21*	-22	11*	5.3*	/	/	13*	1
Cc1cccc(-c2nnc(SCC(=O)C(C)(C)C)n2C)c1	0	-1	-1	0	2	-16	/	/	/	/	/	/
O=C(Nc1nnc([C@@H]2C[C@H](O)[C@@H](CO)O2)s1)Nc1ccccc1F	/	0	5	7.3*	15*	/	7.2*	3.4*	/	/	11*	0
O=C(O)CN=C(NS(=O)(=O)c1ccc(Cl)cc1)c1ccccc1	-1	0	-1	0	-1	-12	/	/	/	/	/	/
CCCc1cc(C(=O)Nc2ccc(C)cc2)no1	1	1	6.2*	5.2*	17*	-19	8.7*	7.3*	/	/	13*	1
CCCCOc1ccc(C(=O)n2ccc3ccc(-c4ccc5ccn(Cc6ccccc6)c5c4)cc32)cc1	/	-1	-1	-1	3	/	/	/	/	/	/	/
Cc1cccn2cc(-c3ccc(Cl)cc3)nc12	1	2.6*	18*	9.3*	16*	-4	11*	4.0*	1	18*	18*	1
Cc1ccccc1CNC1CCC12CCC(c1ccccc1)CC2 (centres undefined)	/	-1	-1	/	2	/	/	/	/	/	/	/
COc1ccc(-c2nnc(SCc3c(F)cccc3F)n2N)cc1	/	0	4	7.5*	13*	/	14*	6.2*	/	/	15*	1
COc1ccc(-c2nc3c(s2)CN(S(C)(=O)=O)CC3)cc1OC	2	-1	1	0	1	14	/	/	/	/	/	/
CC1(C)OC(=O)C2=C(CC(CCc3ccccc3)OC2c2ccc(F)cc2)O1 (centres undefined)	/	-1	-1	-1	-1	/	/	/	/	/	/	/
CN(C)C(=O)c1cccc(COc2ccc(N3C(N)=NC(N)=NC3(C)C)cc2Cl)c1	-2	-2	-2	-4	-12	/	/	/	/	/	/	/
O=C(C(=O)N1CCC(CNS(=O)(=O)c2ccc(F)c(F)c2)CC1)c1cc2ccccc2o1	/	-1	-1	-1	1	/	/	/	/	/	/	/
Cc1ccc(N/N=C(\C#N)C(=N)N2CCCCCC2)cc1	2	2.0*	12*	10*	19*	-16	16*	6.8*	2	9.7*	23*	1
Nc1ccc(C(=O)Nc2nc3ccccc3s2)cc1	-2	1.2*	6.6*	5.3*	21*	6	5.6*	3.0*	2	8.7*	21*	1
CC(C)Oc1cccc(C(=O)NC2=NCCS2)c1	1	0	1	5.0*	15*	-2	5.9*	4.1*	/	/	11*	0
Cc1c(-c2ccccc2)nnn1-c1ccc(F)c(Cl)c1	/	-1	1	0	6	/	/	/	/	/	/	/
COc1ccc(-c2cn3cccc(C)c3n2)cc1F	2	1.0*	7.9*	5.0*	18*	3	14*	9.0*	1	5	16*	1
CCN(C(=O)CSc1nnc(NCCOC)s1)c1c(N)n(Cc2ccccc2)c(=O)[nH]c1=O	0	-2	2	0	3	/	/	/	/	/	/	/
Cc1cc2c(c(=O)o1)[C@@]1(C(=O)N(C)c3ccccc31)C1=C(CCC1=O)O2	/	-1	-1	-1	0	/	/	/	/	/	/	/
O=S1(=O)CC(c2ccccc2)=NN=C(c2ccccc2)C1	3	1.5*	9.5*	7.6*	17*	/	11*	3.9*	1	8.5*	16*	1
O=C(NCCc1ccc(Cl)cc1)c1ccc2c(c1)OCO2	1	0	4	11*	13*	?	12*	6.6*	/	/	16*	1
COc1cccc(-c2nnc(SCC(=O)Nc3cc(C)ccc3OC)n2N)c1	0	-1	3	-1	-1	4	/	/	/	/	/	/
Cc1ccc(-c2cn3cccc(C)c3n2)cc1	0	3.8*	16*	9.2*	15*	1	17*	7.9*	2	17*	21*	1
O=C(Nc1ccccc1)OCCc1ccccn1	5.8*	-1	4	9.3*	14*	/	7.4*	4.2*	/	/	11*	1
SMILES	DAX1 inh-1	ssDAF-12 act	hcDAF-12 act	DAX1 inh-2	hgDAF-12 ag	PolyA inhibitor	DAX1 conf	SF1 mutant ctr	LXR ag	hcDAF12 ag	hgDAF12 ag	LXR ag 2
C[C@@H](NC(=O)c1ccc(C#Cc2cccc(F)c2)cn1)C(C)(C)O	/	-1	-2	-1	1	/	/	/	/	/	/	/
Cc1ccccc1C(=O)Nc1nnc(-c2ccco2)s1	-1	1.1*	9.4*	5.2*	16*	16	9.0*	4.1*	1	8.2*	12*	1
O=C(CSc1nc(O)c(C2CCCCC2)c(=O)[nH]1)Nc1ccccc1Cl	0	-1	-1	0	2	2	/	/	/	/	/	/
Cc1cc(F)ccc1-c1cc(C(=O)Nc2ccccc2)[nH]n1	/	1.5*	12*	12*	21*	/	15*	5.8*	2	14*	20*	1
O=C(OCC(=O)N1CCc2ccccc2C1)c1c(F)cccc1Cl	2	0	4	5.6*	16*	/	10*	7.3*	/	/	18*	1
CCOC(=O)c1ccc2nc(CCC(=O)N[C@H](C(=O)OC)C(C)C)c(=O)n(CC)c2c1	0	-1	-2	1	0	0	/	/	/	/	/	/
